The results in this text go back to PubChem BioAssay (NCI).

About 79,000 compounds went through this panel and 15% of them were active in at least one assay; those are over-represented in the sample as a whole. Values without a mark were called inactive. Calls of active or inactive are those of the source. Rule as the data show it: active = growth inhibition above about 70%; inactive = the rest.

Experiment [1] in a line: NCI Yeast Anticancer Drug Screen. Data for the rad50 strain (AID 155).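 Also: 0% = growth of vehicle-only cultures of the same strain.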 The following applies: S. cerevisiae rad50 strain growth inhibition; at 50.0 µM; stronger effect = higher value. In outline: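 Vehicle-treated cultures provide the reference for the growth inhibition reported for compound-exposed, repair-deficient yeast.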
Experiment [2] can be described thus: NCI Yeast Anticancer Drug Screen. Data for the mec2-1 strain (AID 157). The following applies: S. cerevisiae mec2-1 strain, at 50.0 µM, stronger effect = higher value. In outline: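 Vehicle-treated cultures served as reference for growth inhibition of compound-exposed mec2-1 yeast.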
Experiment [3] in a line: NCI Yeast Anticancer Drug Screen. Data for the sgs1 mgt1 strain (AID 161).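 Also: 0% = growth of cultures given vehicle only.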 The note with it: S. cerevisiae sgs1 mgt1 strain, at 50.0 µM, stronger effect = higher value. Summed up: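 Mutant yeast exposed to compound; growth scored against vehicle-only wells.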
The nature of experiment [4]: NCI Yeast Anticancer Drug Screen. Data for the cln2 rad14 strain (AID 165).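 Also: 0% = growth equal to vehicle treated cultures.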 The note with it: S. cerevisiae cln2 rad14 strain, at 50.0 µM, stronger effect = higher value. In outline:
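Each compound was tested on cln2 rad14 yeast. Inhibition of growth was calculated against vehicle-exposed controls.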

A short description of experiment [5]: NCI Yeast Anticancer Drug Screen. Data for the bub3 strain (AID 167). The following applies: S. cerevisiae bub3 mutant strain, at 50.0 µM, stronger effect = higher value. Summed up: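 Mutant yeast screening strain plus compound; vehicle-treated cultures serve as the 0% inhibition reference.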
The nature of experiment [6]: NCI Yeast Anticancer Drug Screen. Data for the mlh1 rad18 strain (AID 175). The following applies: S. cerevisiae mlh1 rad18 strain growth inhibition; at 50.0 µM; stronger effect = higher value. In outline:
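Vehicle-treated cultures served as the reference for growth inhibition in a yeast strain carrying DNA damage repair alterations exposed to each compound.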

Turning to `CN(C)CC1C(O)C2CCN1CC2` (stereo not given), the growth inhibition was 3.95% in experiment [1]; 9.3% in experiment [2]; -3.1% in experiment [3]; -5.3% in experiment [4]; -5.5% in experiment [5]; -1.85% in experiment [6].
Take `O=c1[nH]c(=O)c2[nH]c(N=Nc3ccc(N(CCCl)CCCl)cc3)nc2[nH]1`: the growth inhibition in experiment [1] is 20.9%; in experiment [2] it was 6.1%; in experiment [3], 34.6%; in experiment [4], 38.1%; in experiment [5], 10.7%; in experiment [6], 17.6%.
With `C1CC[N-]CC1.CN(C)P(=O)(N(C)C)N(C)C.OO.OO.[O]=[Mo]`, the growth inhibition is 11.3% in experiment [1]; -16% in experiment [2]; 15.6% in experiment [3]; 17.4% in experiment [4]; 11.9% in experiment [5]; 15.7% in experiment [6].
`CN(C)C(=O)Sc1c(Cl)cc(Cl)cc1S(=O)(=O)F`: the growth inhibition is 43.1% in experiment [1]; 6.9% in experiment [2]; 56% in experiment [3]; 32.6% in experiment [4]; -3.2% in experiment [5]; 20.6% in experiment [6].
For the compound `O=C1Cc2ccccc2C(=O)N1CCN1CCOCC1`, the growth inhibition is 4.05% in experiment [1]; -14.2% in experiment [2]; -3.95% in experiment [3]; 1.55% in experiment [4]; -1.5% in experiment [5]; 1.55% in experiment [6].
With `CC1=C(C)C(=O)O[C@@H]([C@](C)(O)[C@]2(O)CC[C@@]3(O)[C@@H]4C[C@H]5O[C@]56[C@@H](O)C=CC(=O)[C@]6(C)[C@H]4CC[C@]23C)C1`, the growth inhibition was 14.9% in experiment [1]; 24.9% in experiment [2]; 10.7% in experiment [3]; 13.4% in experiment [4]; 20.1% in experiment [5]; 12.8% in experiment [6].
Consider `O=S(=O)(O)c1ccc([Se][Se]c2ccc(S(=O)(=O)O)cc2)cc1`, for which the growth inhibition in experiment [1] is 5.8%; in experiment [2], -12.9%; in experiment [3] it was -18.1%; in experiment [4], -33.5%; in experiment [5], -19.2%; in experiment [6], -17.4%.
For the compound `NCC(Cc1ccccc1)P(=O)(O)O` (stereo not given), the growth inhibition is -23.8% in experiment [1]; -28.6% in experiment [2]; -26.4% in experiment [3]; -42.3% in experiment [4]; -28.1% in experiment [5]; -22.8% in experiment [6].
As for `CCC(Cl)COP(=O)(OCC(Cl)CC)C(CC)OP(=S)(OCC(Cl)CC)OCC(Cl)CC` (stereo not given), the growth inhibition in experiment [1] was 16.6%; in experiment [2] it was 11.3%; in experiment [3], 65.7%; in experiment [4], 94.8% (active); in experiment [5], 57.5%; in experiment [6], 20.9%.
For `CCC1(CCBr)C(=O)NC(=O)NC1=O`, the growth inhibition in experiment [1] was -33.6%; in experiment [2], 3.35%; in experiment [3], 11.8%; in experiment [4], -34.5%; in experiment [5], 21.6%; in experiment [6] it was 2.3%.
For the compound `C1=C(c2ccccc2)CCN(C2(c3ccccc3)CCCCC2)C1`, the growth inhibition was -5.6% in experiment [1]; 0.75% in experiment [2]; -4.2% in experiment [3]; -33.5% in experiment [4]; 16.5% in experiment [5]; 9.35% in experiment [6].
With `CN1CCC(O)(c2ccccc2)C(c2ccccc2)C1` (stereo not given), the growth inhibition in experiment [1] is 0.25%; in experiment [2], 1.05%; in experiment [3], -8.45%; in experiment [4], 0.4%; in experiment [5] it was 0.6%; in experiment [6] it was -0.05%.
Take `CN(C)C1C(=O)C(C(=O)NP(=O)(NCCCO)N(CCCl)CCCl)=C(O)C2(O)C(=O)C3=C(O)c4c(O)cccc4C(C)(O)C3CC12` (stereo not given): the growth inhibition in experiment [1] is 27.6%; in experiment [2], 20.1%; in experiment [3], 21.9%; in experiment [4] it was 15.3%; in experiment [5], 25.6%; in experiment [6], 6.9%.
As for `CCN(CC)C(=S)[S][Pb]([CH2]C)([CH2]C)[CH2]C`, the growth inhibition in experiment [1] is 3.5%; in experiment [2] it was 9.25%; in experiment [3], 30.2%; in experiment [4] it was 16.9%; in experiment [5], -1.35%; in experiment [6] it was 10.2%.
For `NC1=C(c2nc(-c3cc4ccccc4oc3=O)cs2)C(c2ccco2)c2c(c3ccccc3oc2=O)O1` (stereo not given), the growth inhibition in experiment [1] was -3.15%; in experiment [2] it was -9.9%; in experiment [3], -21.4%; in experiment [4] it was -38.8%; in experiment [5], 4.1%; in experiment [6], -14.3%.
For `O=C(NC(c1ccccc1)(c1ccccc1)c1ccccc1)N(CCCl)CCCl`, the growth inhibition in experiment [1] is 5.95%; in experiment [2], 20.7%; in experiment [3] it was 12.9%; in experiment [4], 5.3%; in experiment [5], 39.5%; in experiment [6], -7.5%.
Turning to `CN1C(=O)N(C)C(O)C(Cl)(Cl)C1=O` (stereo not given), the growth inhibition in experiment [1] was -4.75%; in experiment [2], 10.1%; in experiment [3], 13.6%; in experiment [4], 30.6%; in experiment [5], 26.1%; in experiment [6], 11.6%.
Consider `NNC(N)=NCCCC(N)C(=O)O` (stereo not given), for which the growth inhibition is -22% in experiment [1]; -42% in experiment [2]; -34.3% in experiment [3]; 5.2% in experiment [4]; -45.6% in experiment [5]; -16.6% in experiment [6].
For the compound `NC(CSSCC(N)C(=O)c1ccccc1)C(=O)c1ccccc1` (stereo not given), the growth inhibition in experiment [1] is 23.9%; in experiment [2], 0.8%; in experiment [3], 9.3%; in experiment [4], 6%; in experiment [5], 6.55%; in experiment [6] it was 4.35%.
As to `O=[N+]([O-])C1CCC(O)C([N+](=O)[O-])C1` (stereo not given) (tested in a mixture with another compound), the growth inhibition in experiment [1] is 71.8% (active); in experiment [2], 37.7%; in experiment [3], 93.7% (active); in experiment [4] it was 69.3%; in experiment [5] it was 13.6%; in experiment [6] it was 86.8% (active).
